From the supplement of paper PMC11417369 come the findings set out here.

± gives the standard deviation of the averaged measurements. In all, about 25,000 sequences were measured (“ln(normalized median fluorescence intensity)”: median about 8.6, highest 2% from about 10 on). The list comes from a sample in which the highest values are over-represented; it also holds similar and randomly drawn sequences.

The test system of the test is PfAP2-EXP AP2 domain (GST-tagged). Description: gcPBM binding intensity (ln(normalized median fluorescence intensity)); higher = stronger DNA binding. In a few lines:
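Probes on an Agilent 4 × 180k array were primer-extended, double-stranded and 36 bp long, taken from intergenic genomic regions, with negative controls added. GST-tagged P. falciparum DNA-binding domains from E. coli, about 25 μg on average, were applied to the array for 1 h in 1× PBS containing 1% milk, 0.2 mg/ml BSA, 0.5% salmon testes DNA and 0.03% Triton X-100. Binding intensity, obtained after Alexa488 anti-GST antibody detection and a 488 nm scan, is the highest Masliner-normalised natural-log median intensity across replicate spots of either probe orientation.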
Consider “TACAGATATTATTGCACACATATAAAATACCCCCAA [CACACA_site6014]”, for which the “gcPBM binding intensity (ln)” value was found to be 9.53 ± 0.33.
As to “TATATAAACCCGTACACACACATATATGTATATATA [CACACA_site3507]”, the “gcPBM binding intensity (ln)” value worked out at 8.91 ± 0.25.
For the sequence “AAAAAACAAAAACACACACACACATATATATATATA [CACACA_site3654]”, the “gcPBM binding intensity (ln)” value stood at 9.94 ± 0.36.
With “CATTCTACAATAAAAAGTACATATATATATTATATA [XGTACX_site921]”, the “gcPBM binding intensity (ln)” value came to 8.43 ± 0.34.
For the sequence “ATATATATATATATATGTACATATATACATATATGT [XGTACX_site1521]”, the “gcPBM binding intensity (ln)” value came to 10 ± 0.49.
Next, “TAGCCATTTTTATATTGTACTTATATAATCACATTT [XGTACX_site4407]”: 8.72 ± 0.4.
The value for “AATTATATTTGAAATACACACATAAAAACCATATAG [CACACA_site7598]” was 8.89 ± 0.51; that for “ATATATATATATATAGTGCAAATAAAAAATAGACAA [GTGCAC_site9796]” was 10.2 ± 0.3; that for “TTTCTTATATTATATAAATATATAGATGTTAATGGT [CACACA_negctrl_site706]” was 8.38 ± 0.47.
Next, “TAATTGATTCTTCACCGTACTCACACATATATATAT [XGTACX_site6530]”: 9.61 ± 0.14; “TACATATATGATAAAAGTACATATAAATATACATAA [XGTACX_site3804]”: 8.45 ± 0.33; “ATAAATATATATATCACACATATATAATTATATATA [CACACA_site4787]”: 8.46 ± 0.3.
As to “TATACATTTATGTACACACACATATAGGTATATTTA [CACACA_site7408]”, the “gcPBM binding intensity (ln)” value worked out at 8.47 ± 0.099.
Take “CACCCACCCACATACACACACATACACATATATATA [CACACA_site1722]”: the “gcPBM binding intensity (ln)” value came out at 9.3 ± 0.45.
Regarding “ACAAAATAAAACATCTGTACATATTATTATTATAAG [XGTACX_site4802]”, the “gcPBM binding intensity (ln)” value was determined as 8.34 ± 0.35.
Consider “ATAGCATATATTTTTTGTACATATGTTATATATATA [XGTACX_site2184]”, for which the “gcPBM binding intensity (ln)” value came out at 8.96 ± 0.071.
“GGTATACTCAAGTATACACACATATATATATATATA [CACACA_site5746]”: the “gcPBM binding intensity (ln)” value worked out at 10.2 ± 0.45.
With “ATATTTATGACCGTACGTACCTAACAATACAATCAA [XGTACX_site4511]”, the “gcPBM binding intensity (ln)” value stood at 8.67 ± 0.099.
With “AGTATAGATGTATACACACACCAAACGTTAAAAAAA [CACACA_site7443]”, the “gcPBM binding intensity (ln)” value was found to be 8.71 ± 0.53.
“CACAATACTTTCATCACACATATATATATATATATA [CACACA_site4677]”: the “gcPBM binding intensity (ln)” value turned out to be 10.1 ± 0.28.
For the sequence “ACATATTATATATGTGTGCACATATATATATATTTA [GTGCAC_site9591]”, the “gcPBM binding intensity (ln)” value turned out to be 8.47 ± 0.13.
Regarding “AGAATAATAAAATGGGTGCAATAGTTTTTTTTTTTT [GTGCAC_site9823]”, the “gcPBM binding intensity (ln)” value came out at 8.59 ± 0.13.
Regarding “AAAATGATGTTAATTACACACATCATCTCATAAACA [CACACA_site3017]”, the “gcPBM binding intensity (ln)” value stood at 8.28 ± 0.4.
On to “TATATATATTTATATGCATGTAATATATTTGTATTG [TGCATGCA_site323]”, for which the “gcPBM binding intensity (ln)” value was determined as 8.71 ± 0.3.
Turning to “AAGAAATAAATACATACACACATATATAAATAAATA [CACACA_site7559]”, the “gcPBM binding intensity (ln)” value was determined as 8.68 ± 0.18.
The value for “AAAAAAAAAAAACATACACACACATATATATATATA [CACACA_site8452]” was 10 ± 0.54; that for “TTACTACTATATTATACACACATATATATATATATA [CACACA_site2621]” was 10.3 ± 0.23; that for “AATGATAAATAAAAAGCATGCAACAAATAAAAATAA [TGCATGCA_site453]” was 9.84 ± 0.22.
As to “GTATATATTTTGTATTCATTTGTCACATATAATAGA [CACACA_negctrl_site506]”, the “gcPBM binding intensity (ln)” value amounted to 8.69 ± 0.5.
For the sequence “TCTTACGGATTCATTGTGCACATATATATATATATA [GTGCAC_site9896]”, the “gcPBM binding intensity (ln)” value amounted to 10.2 ± 0.45.
Take “TATATTCTTTTAAACAGTACACACACACATATATAT [XGTACX_site1701]”: the “gcPBM binding intensity (ln)” value stood at 8.96 ± 0.44.
The value for “ATATATATATATATATGTACATATATTTATTTATTG [XGTACX_site6267]” was 10.2 ± 0.3; that for “TTTTTAATAATCTCTCAAAATGTTCTTATATTTTAC [CACACA_negctrl_site1691]” was 8.11 ± 0.26; that for “TTATATTAAACAAACACACACATATATATATATATA [CACACA_site2382]” was 10.1 ± 0.47.
For “ATATATATATATATATGTACTAAATATTCATCCTTA [XGTACX_site6039]”, the “gcPBM binding intensity (ln)” value worked out at 10.2 ± 0.3.
On to “TATATATATATATATACACACACACCCATATATATA [CACACA_site8812]”, for which the “gcPBM binding intensity (ln)” value turned out to be 10.3 ± 0.3.
Consider “ATATATATATGTTACTGTACTAATTTATATGTTAAT [XGTACX_site3341]”, for which the “gcPBM binding intensity (ln)” value is 9.665 ± 0.064.
As to “CATATTTGCACTTTCACACATAAATATATAACTATA [CACACA_site6016]”, the “gcPBM binding intensity (ln)” value is 8.91 ± 0.31.
Next, “AATGTATATATATATATATATATATATATTTATTTA [CACACA_negctrl_site113]”: 8.43 ± 0.14.
“GTATATATATATTTATGTACTTACCTACATAATTAT [XGTACX_site4435]”: the “gcPBM binding intensity (ln)” value worked out at 8.84 ± 0.24.
On to “GGGAGGATATTACACAGTACCCAGAAAATCTACGGA [XGTACX_site2551]”, for which the “gcPBM binding intensity (ln)” value was determined as 8.8 ± 0.43.
Turning to “AAATATAATAACGAACGTACTTATTATAATTTGTAA [XGTACX_site2342]”, the “gcPBM binding intensity (ln)” value amounted to 8.32 ± 0.25.
“TTTGAGATGTGGTGTACACAAAATTAGGTACACATC [CACACA_site5773]”: the “gcPBM binding intensity (ln)” value was 8.92 ± 0.33.
As to “ACAAAAGGGGAATACACACACATATATAAATAAATA [CACACA_site7111]”, the “gcPBM binding intensity (ln)” value came to 8.73 ± 0.45.
For the sequence “AAAAAAAAAAAAAAATGTACATATATATAAATAAAA [XGTACX_site5574]”, the “gcPBM binding intensity (ln)” value amounted to 8.51 ± 0.45.
In the case of “ATATATTATTATACATGTACATATATAGATATATAT [XGTACX_site4358]”, the “gcPBM binding intensity (ln)” value was 8.53 ± 0.35.
For “GGAAAAAATATATGCACACCCCCCAAAAAAAAAAAA [CACACA_site2222]”, the “gcPBM binding intensity (ln)” value amounted to 10.95 ± 0.099.
With “TATCGACATTTCATTTGTACATATATACATATATTT [XGTACX_site3346]”, the “gcPBM binding intensity (ln)” value worked out at 8.64 ± 0.42.
